Sampled rows, rich in hits. Any-hit rate of the full collection: about 6.5%.
HepG2 tox: HepG2 cytotoxicity, counter-screen for TGF-b inhibitors | HepG2 CAGA-GFP viability, ATP luminescence, 18 h | Potency, µM (titrated, usually from 46.1 µM), without a hit: at the highest dose activity change, negative = cytotoxicity, usual class: cytotoxic | 0.76% of 410,000 active; also: potency is read from the fitted curve at half-maximal effect
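CellTiter-Glo luminescence gave cytotoxicity after 18 hours at 37 degrees C. The cells were HepG2 CAGA-GFP in 1% FBS DMEM, stimulated with 500 pg/mL TGF-beta after compound addition. %Activity was normalised to no-cell wells (complete cell-killing) and DMSO (no toxicity), and curves were fitted and classified.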
Giardia kill: Giardia lamblia killing; Giardia lamblia trophozoite viability; activity change, % at 7.66 µM, hits read low; 0.15% of 340,000 active; AID 540267; in the data active = activity change below about -80%; inconclusive = between about -30% and that limit;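 also: parasites exposed to compound for two days anaerobically before the ATP read; % is scaled to controls: 0 for no effect and ±100 for the full control effect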
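Viability, read as ATP luminescence: trophozoites at 100 cells/well, compound added, 48 hrs anaerobic at 37 deg C, then 15-30 min room-temperature development before reading.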
IL-1B inflam inh: inhibitors of inflammasome signaling (IL-1 beta secretion). activity change, % at 57.5 µM. THP-1 LPS/ATP IL-1B secretion, AlphaLISA, 16 h; hits give low values. AID 743279. 4.7% of 360,000 active; in the data active = activity change below about -50%; inconclusive = mostly about -30% to -49%; also: % is scaled to controls: 0 for no effect and ±100 for the full control effect
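Secreted IL-1B measured by AlphaLISA bead assay after 16 h compound exposure of THP-1 cells; compounds (final up to 57.5 uM) added 1 h before LPS (250 ng/mL) and ATP (1.25 mM) stimulation; lower signal means less secretion.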
HT1080-NT tox: kills 2HG-producing HT-1080-NT fibrosarcoma cells; AID 686970; 1.6% of 360,000 active; Potency, µM (titrated, usually from 46.1 µM), for inactives: top-dose activity, negative = less viability, hits mostly cytotoxic; HT-1080-NT fibrosarcoma viability, CellTiter-Glo ATP luminescence, 48 h;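 also: NT is the 2HG producing partner of a matched IDH1 knockdown line; potency is read from the fitted curve at half-maximal effect; 0% = DMSO-treated cells and -100% = media-only wells without cells; nearly all actives have a fitted effect of over 55% in size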
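Toxicity toward the 2HG-producing NT line was scored as %Activity, normalised to DMSO and no-cell wells, from CellTiter-Glo luminescence after 48 hours' treatment.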
TGFb SMAD3 inh: inhibitors of TGF-b signaling; 1.2% of 410,000 active; HepG2 CAGA-GFP TGF-b/SMAD3 reporter, GFP fluorescence, 18 h; TGF-beta stimulated, 500 pg/mL final; Potency, µM (titrated, usually from 46.1 µM), for inactives: top-dose activity, negative = inhibition, usual class: inhibitors; also: potency is read from the fitted curve at half-maximal effect; % is scaled to controls: 0 for no effect and ±100 for the full control effect; nearly all actives have a fitted effect of over 65% in size
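TGF-beta reporter screen: HEPG2 CAGA-GFP, 1% FBS, 500 pg/mL TGF-beta final, 18 h; per-cell GFP summed per well; curves fitted and categorized by class.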
HT1080 IDH1KD tx: kills HT-1080 cells with IDH1 knockdown; HT-1080 IDH1 knockdown viability, ATP luminescence, 48 h; Potency, µM (titrated, usually from 46.1 µM), inactives show at the top dose activity, negative = toxicity, actives largely listed as cytotoxic; 2% of 360,000 active;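 also: potency is read from the fitted curve at half-maximal effect; 0% = DMSO wells and -100% = cell-free medium wells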
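HT-1080-IDH1KD cells (IDH1 knocked down), 750/well in RPMI with 5% FBS, treated with compound 48 h at 37 degrees C. Viability by CellTiter-Glo luminescence, normalised to DMSO and no-cell wells; concentration-response curves classed.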
* = called active by the depositor; ? = inconclusive; . = not tested or not shown; ! = not active in a repeat; [ ] = another dose, or the depositor's remark. Unless noted, calls follow the shape of the dose curve; as a rule, active = well fitted curve in the direction sought with a large enough effect; inconclusive = small, poorly fitted or top-dose-only effect, or another doubt; inactive = no such curve, though single readings can be large; an effect the other way counts as inactive or inconclusive.

SMILES	HepG2 tox	Giardia kill	IL-1B inflam inh	HT1080-NT tox	TGFb SMAD3 inh	HT1080 IDH1KD tx
Cc1ccc(NC(=O)N(CCCN2CCOCC2)Cc2cccs2)cc1C	-21%	6	-25	-9%	-3%	-12%
CCCCS/C(N)=N/N=C/c1ccccc1O	-21%	-21	-29	-4%	?	0%
O=C(CN(c1ccc2c(c1)OCCO2)S(=O)(=O)c1ccccc1)NCc1ccc(Cl)cc1	15%	41	-14	-2%	-2%	-4%
CN(C)CC1CCC/C(=C\c2ccc(OC(=O)/C=C/c3ccccc3)cc2)C1=O (stereo not given)	-3%	-16	-111*	-4%	-11%	-17%
CCCCN(C=O)c1c(CC)nc2c(OCc3ccc(C(F)(F)F)cc3)cccn12	-44%	.	-65*	?	?	?
CC(C)c1ccc(C(C)NCCS(=O)(=O)c2ccc(Br)cc2)cc1 (stereo not given)	-38%	-6	-99*	?	0%	?
Cn1c(Cl)cnc1C1CC(=O)c2cc(Cl)ccc2O1 (stereo not given)	-57%	-16	-95*	?	?	9.2µM*
Cc1ccc(-c2nc3sc(CCNS(=O)(=O)c4cc(F)ccc4F)c(C)n3n2)cc1	-3%	.	.	.	6.3µM*	.
CN=c1scc(-c2ccc([N+](=O)[O-])cc2)n1/N=C/c1ccco1	5%	?	-10	17%	-17%	?
COc1ccccc1CCC(=O)OCC(=O)Nc1c(Br)cc(C)cc1Br	5%	-17	-10	0%	20%	6%
CC(C)C(=O)NC(c1cccs1)c1cc([N+](=O)[O-])c2cccnc2c1O (stereo not given)	-34%	6	-13	?	?	7.3µM*
O=C(CN(c1ccccc1)S(=O)(=O)c1ccccc1)NCCSc1ccccn1	6%	-21	45	1%	3%	-4%
COc1ccccc1N=c1oc2cc(O)ccc2cc1C(N)=O	10µM*	-4	?	23µM*	24%	?
COCCNc1nc2cc(-c3ccsc3)sc2c(=O)n1C	-4%	.	6	-12%	-15%	-1%
CN(CCc1ccccn1)C(=O)CCc1nnc(CCCc2ccccc2)o1	5%	0	-2	20%	-2%	1%
O=C(Nc1cccc(S(=O)(=O)N2CCOCC2)c1)c1ccc2c(=O)n3c(nc2c1)CCCCC3	-18%	0	-86*	?	-22%	-25%
O=C(N[C@@H]1C/C=C\C[C@H](CC(=O)N(CCO)Cc2ccccc2)C(=O)NC[C@@H](c2ccccc2)OC1=O)OCC1c2ccccc2-c2ccccc21	-66%	0	-13	?	7.9µM*	?
c1ccc(-c2nc3nc4ccccc4nc3n2Cc2ccco2)cc1	-17%	-10	-7	-3%	5%	1%
COc1ccc(NC(=O)C2(C)CCN2Cc2cccc(OC)c2F)cc1OC (stereo not given)	-1%	.	?	12%	-3%	4%
CN1CCc2c(sc(NC(=O)C3CCCN3S(=O)(=O)c3ccc(Cl)s3)c2C(N)=O)C1 (stereo not given)	1%	26	-5	6%	15%	1%
COc1c(OC(C)=O)ccc(/C=C/c2ccc3cccc(OCc4ccccc4)c3n2)c1[N+](=O)[O-]	-8%	-5	-50*	?	?	?
CC(=O)Nc1nc(C)c(-c2csc(Nc3ccccn3)n2)s1	-23%	-23	-79*!	-28%	?	?
O=C(C1CCCN(S(=O)(=O)c2cccc3nsnc23)C1)N1CC=C(c2ccccc2)CC1 (stereo not given)	-19%	3	-55*	-12%	?	?
CN(C)CCOc1ccc2ccccc2c1	9%	-6	3	5%	?	7%
O=C1/C(=C\c2cccc(O)c2O)SC(=S)N1Cc1ccccc1	-60%	-28	-98*	?	?	?
SMILES	HepG2 tox	Giardia kill	IL-1B inflam inh	HT1080-NT tox	TGFb SMAD3 inh	HT1080 IDH1KD tx
COC(=O)c1cccc(NC(=S)Nc2ccccc2Cl)c1	2%	-10	1	17%	4%	17%
COc1ccc(CNC(=O)CSc2ccsc2[N+](=O)[O-])cc1	0%	?	-59*	-3%	-3%	0%
N#CC1=C(N)Oc2n[nH]c(-c3cccnc3)c2C1c1ccc([N+](=O)[O-])o1 (stereo not given)	-65%	-1	-97*	?	?	?
COc1ccc(CC(=O)N2CCN=C2SCc2ccc([N+](=O)[O-])cc2)cc1	-21%	11	.	-25%	?	-29%
COc1ccc(NC(=O)CN(C)C(=O)CCCNC(=O)c2ccc(Cl)cc2)cc1	2%	-20	2	5%	-3%	1%
N#C/C(=C(/O)c1ccc2c(c1)OCO2)c1nc2cc(C(F)(F)F)ccc2s1	-28%	-15	-54*	?	?	?
O=C(Nc1ccc(Br)cc1Cl)c1ccc(OCC2CCCO2)cc1 (stereo not given)	-18%	11	-81*	-7%	7%	-11%
CN(CCOc1ccccc1)C(=S)Nc1ccc(OC(F)F)cc1	-4%	4	-58*	-1%	?	-19%
COc1ccc(C(=O)/C=C/c2cn(CC(O)CN3CCN(C)CC3)c3ccccc23)cc1OC (stereo not given)	-187%	3	.	16µM*	?	15µM*
CCOC(=O)c1c(C)[nH]c(C(=O)N/N=C\c2ccccc2O)c1C	-33%	8	29	7.3µM*	-33%	5.8µM*
Cc1ccc(NC(=O)CSc2ncn[nH]2)cc1C	-28%	.	.	.	-9%	.
CCOC(=O)/C(=N\Nc1ccc(Cl)cc1)c1csc(Nc2ccccc2)n1	11µM*	0	-73*	?	?	?
COc1ccc(C(=O)Cn2c(=N)n(C)c3ccccc32)cc1	-19%	-5	-56*	?	-2%	?
CCCS(=O)(=O)c1c(S(=O)(=O)CCC)c2c(C)cccn2c1C(=O)N/N=C/c1cc(O)cc(O)c1	-12%	-3	81	?	-15%	7.3µM*
Cc1n[nH]c2ccccc2c1=O	13%	14	19	1%	21%	8%
CNc1nc(-c2c[nH]c3ccccc23)cs1	-28%	-1	?	?	2%	?

Screening results: PubChem BioAssay, National Center for Advancing Translational Sciences (NCATS)
